Bioassay records deposited in PubChem by several laboratories.
Compounds with a hit are over-represented: about 1.2% of the library has one in this group of screens.
NR5A2 inv ag: suppresses constitutive activity of human LRH-1; O00482; HEK293T StAR-luciferase reporter, LRH-1 transfected, 24 h; inhibition, % at 3.6 µM; hit rate 0.13% among 360,000;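 active means inhibition above the mean inhibition of all tested compounds plus 3 SD, cut at about 73% in these data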;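 further: 0% = DMSO wells and 100% = reporter-only cells lacking LRH-1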
Target sequence (O00482 whole entry, looked up): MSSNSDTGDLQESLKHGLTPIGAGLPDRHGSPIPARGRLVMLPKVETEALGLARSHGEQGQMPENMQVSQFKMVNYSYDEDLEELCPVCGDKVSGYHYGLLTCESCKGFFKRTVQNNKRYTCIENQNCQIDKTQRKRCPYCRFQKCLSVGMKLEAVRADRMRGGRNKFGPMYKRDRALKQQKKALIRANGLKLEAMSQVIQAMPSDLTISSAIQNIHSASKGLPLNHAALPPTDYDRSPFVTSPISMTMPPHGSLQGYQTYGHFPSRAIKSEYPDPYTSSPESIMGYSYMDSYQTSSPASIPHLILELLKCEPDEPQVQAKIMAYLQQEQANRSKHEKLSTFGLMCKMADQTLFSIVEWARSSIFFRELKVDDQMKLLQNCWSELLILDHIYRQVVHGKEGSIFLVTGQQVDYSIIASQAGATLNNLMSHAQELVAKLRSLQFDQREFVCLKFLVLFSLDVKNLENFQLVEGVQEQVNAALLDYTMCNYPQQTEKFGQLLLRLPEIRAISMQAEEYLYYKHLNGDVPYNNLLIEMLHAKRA
Gli-Sufu block: blocks Gli-Sufu signaling in a luciferase reporter; Sufu-KO-LIGHT fibroblasts, Gli luciferase reporter luminescence; inhibition, % at 5 µM; hit rate 0.74% among 340,000; AID 588413;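 active means inhibition above about 55%, limit read from the data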;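 further: 0% = DMSO-treated cells and 100% = wells with medium but no cells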
SRC3 inh: inhibits human SRC3 coactivator | hit rate 0.17% among 360,000 | HEK293 GAL4-SRC3 luciferase reporter, luminescence | inhibition, % at 3.6 µM;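 active means inhibition above a per-campaign cutoff, the mean of all compounds plus 3 SD, cut at about 60% in these data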;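 further: 0% = DMSO-treated cells and 100% = gossypol-treated cells at 36 µM; higher means less SRC3-driven luciferase light from the GAL4 reporter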
SRC2 inh: inhibits human steroid receptor coactivator 2. hit rate 0.17% among 370,000. HEK293 GAL4-SRC2 luciferase reporter, luminescence. Q15596. inhibition, % at 9 µM. AID 651957;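 active means inhibition above the mean inhibition of all tested compounds plus 3 SD, set per campaign, cut at about 52% in these data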;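 further: 0% = DMSO treated cells and 100% = cells given Gossypol at 36 µM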
COUP-TFII inh: blocks human COUP-TFII nuclear receptor; AID 686940; HEK293T NGFI-A luciferase reporter, luminescence; P24468; hit rate 0.7% among 370,000; inhibition, % at 8.6 µM;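 active means inhibition above a per-plate cutoff, mean inhibition of test wells between control levels plus 3 SD, cut at about 38% in these data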;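 further: cells cotransfected with COUP-TFII expression vector driving the NGFI-A reporter; 0% = median of COUP-TF2 test wells and 100% = reporter-only cells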
SRC1 inh: inhibitors of human steroid receptor coactivator 1 (SRC1) | Q15788 | HEK293 GAL4-SRC1 luciferase reporter, luminescence | inhibition, % at 3.6 µM | hit rate 0.12% among 360,000;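 active means inhibition above the campaign mean plus 3 SD, with each screening campaign given its own cutoff, cut at about 60% in these data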;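 further: 0% = DMSO treated cells and 100% = gossypol at 36 µM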
Gli-Sufu confirm: Gli-SUFU antagonism confirmation, single concentration. hit rate 40% among 2,500. Sufu-KO-LIGHT cells, Gli luciferase reporter, luminescence. inhibition, % at 5 µM. shares compounds with Gli-Sufu block;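 active means mean inhibition at 5 µM reaching about 45%, limit read from the data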;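 further: plate controls were DMSO-treated cells for no effect and wells lacking cells for full effect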
Gli cytotox: cytotoxicity counter-screen for Gli-SUFU antagonists. Sufu-KO-LIGHT cells cytotoxicity, ATP luminescence. shares compounds with Gli-Sufu block. cytotoxicity, % at 5 µM. hit rate 32% among 2,500;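 active means mean cytotoxicity at 5 µM above about 25%, limit read from the data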;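 further: cells exposed to compound overnight for roughly 16 to 18 hours; plate controls were DMSO wells with cells for no effect and medium without cells for full effect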
Wnt3a cs: counter-screen for Gli-SUFU antagonists: Wnt3a reporter inhibition | shares compounds with Gli-Sufu block | Wnt-LIGHT cells, Wnt3a-driven luciferase reporter, luminescence | inhibition, % at 6.25 µM | hit rate 20% among 2,500;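 active means mean inhibition above about 25%, limit read from the data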
The depositor's hits bear a star; · = no result given.

SMILES | NR5A2 inv ag | Gli-Sufu block | SRC3 inh | SRC2 inh | COUP-TFII inh | SRC1 inh | Gli-Sufu confirm | Gli cytotox | Wnt3a cs
CC(C)=CCC/C(C)=C/CNC(=O)C[C@H]1C[C@H](C(=O)N2CCCCC2)[C@@]2(C)c3[nH]c4cc(CCC(=O)N(C)C)ccc4c3CCN2C1=O | 8 | 52 | -6 | · | · | -2 | 56* | 32* | -18
CCOC(=O)N1CCN(C(=O)C[C@H]2C[C@@]3(C(=O)OC)C(=C[C@H](C(C)C)O[C@@H]3C3CC3)N(Cc3ccccc3)C2=O)CC1 | · | · | · | 1 | -4 | · | · | · | ·
Nc1nonc1-n1nnc(C(=O)N/N=C/c2ccncc2)c1CSc1ccccc1 | -8 | 62* | 0 | -17 | 1 | -15 | 27 | 20 | 2
CCOc1ccc2nc(NC(=O)CSc3nnnn3C3CCCCC3)sc2c1 | -47 | 71* | -9 | -23 | -1 | -32 | 6 | 11 | -84
CCOC(=O)[C@@]12CN(C(=O)OC(C)(C)C)CC=C1N(Cc1ccc(OC)cc1)C(=O)[C@H]2CC(=O)NCc1cccc(C(F)(F)F)c1 | · | · | · | -7 | 10 | · | · | · | ·
CCCC(=O)Nc1c(C(=O)OCC)[nH]c2ccccc12 | 9 | 75* | 8 | 1 | 10 | 9 | 15 | 17 | -49
Cn1nccc1C(=O)N1CCCC(C(=O)c2cccc3ccccc23)C1 (stereo not drawn) | -11 | 72* | -5 | -52 | -19 | 10 | 25 | 22 | -15
Cc1ccc(C)c(CN2C(=O)COc3ccc(C(=O)c4ccccc4C(=O)O)cc32)c1 | 7 | 53 | 15 | -16 | 5 | -5 | 20 | 5 | -7
CON(C)C(=O)C(C)(C)CC#CCN(CC#Cc1ccccc1)S(=O)(=O)c1ccc(C)cc1 | · | · | · | 6 | -2 | · | · | · | ·
CCOC(=O)Nc1cc(=O)c([N+](=O)[O-])c(N)[nH]1 | · | · | · | -19 | 13 | · | · | · | ·
CC(C)(C)OC(=O)N1CCC(c2cc(-c3cccs3)n[nH]2)CC1 | -22 | 57* | -3 | -10 | -4 | -11 | 42 | 9 | -66
O=[N+]([O-])c1ccc(N/N=C/c2sc(N3CCOCC3)nc2-c2ccccc2)c(S(=O)(=O)Nc2ccccc2Cl)c1 | -12 | 69* | 9 | 13 | 6 | -39 | 81* | 12 | 60*
COc1cccc(OCC(O)CN2CCC(CN3C(=O)c4cccc5cccc(c45)C3=O)CC2)c1 (stereo not drawn) | -1 | 8 | 11 | -25 | 28 | -11 | · | · | ·
CC(C)C[C@@H]1COc2cc(N3CCOCC3)ccc2S(=O)(=O)N1 | · | · | · | -42 | -25 | · | · | · | ·
COC(=O)[C@]12C[C@H](CC(=O)NCCCN3CCCC3=O)C(=O)N(Cc3ccccc3)C1=C[C@H](C(C)C)O[C@@H]2C1CC1 | · | · | · | -8 | -6 | · | · | · | ·
Cc1cccc(-c2noc(CCC(=O)NCc3ccco3)n2)c1 | 3 | 0 | -15 | -2 | -5 | 5 | · | · | ·
C[C@H](CO)N1C[C@H](C)[C@H](CN(C)C(=O)Nc2ccc(F)cc2)Oc2ncc(Br)cc2C1=O | · | · | · | -7 | 1 | · | · | · | ·
Cc1ccc(-c2c[n+](Cc3ccc(Cl)c(Cl)c3)c3n2CCC3)cc1 | 28 | 85* | 54 | 18 | 19 | 23 | 80* | 26* | -14
CCn1c(SCC(=O)NN=Cc2c[nH]c3ccccc23)nc2ccccc21 | · | · | · | -6 | -2 | · | · | · | ·
NC(N)=NC(N)=Nc1ccc2ccccc2c1 | 2 | 5 | 7 | 10 | -20 | -14 | · | · | ·
CCOC(=O)c1ccc[n+]([O-])c1 | -9 | 4 | -26 | -20 | 4 | 7 | · | · | ·
COCc1cc(N2CCN(C(=O)OC(C)(C)C)C[C@H]2C)ccc1N1C[C@@H](C)O[C@@H](C)C1 | · | · | · | 19 | 23 | · | · | · | ·
